esBAF inh: inhibitors of esBAF chromatin remodeling in mouse ES cells; Bmi1-luciferase knock-in reporter, 24 h; 100% = twice the neutral-well signal; 2% of 350,000 active; reporter increase, % at 12.5 µM; in the data active = activation above about 40%; inconclusive = no clear call, values can overlap the other calls;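 note: 0% = median of the plate's neutral control wells and 100% = double that signal; a rise in the Bmi1 reporter signal indicates esBAF inhibition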
Wnt act: activators of Wnt/beta-catenin signaling; Wnt/beta-catenin reporter cell assay, activator, plate reader; activation, % at 9.35 µM; 1.2% of 300,000 active; AID 743398; in the data active = activation above about 30%, passing the limit was not always enough; inconclusive = no clear call, values can overlap the other calls;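 note: 0% = neutral control wells and 100% = positive control wells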
MITF TRPM1 HTS: MITF TRPM1 promoter activation in melanoma cells. SK-MEL-5 TRPM1-promoter luciferase, 24 h; % of positive control, neutral wells = 0. activation, % at 12.5 µM. 0.75% of 300,000 active. AID 588334;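 active = mean activation of at least 80% with every replicate also reaching 80%; inconclusive = mean reaches 80% but some replicate falls short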;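 note: 0% = neutral control wells and 100% = parthenolide positive control wells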
HSF1 inh: HSF1 inhibition | NIH3T3-HGL HSE-luciferase, MG132-induced, luminescence 8 h; active compounds read low | activity change, negative = inhibition, % at 7.5 µM (by protocol) | 0.77% of 300,000 active | AID 2098;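 active = more than half of replicate wells show activity change below -50%, luminescence cut by over half; inconclusive = some wells, but at most half, below -50%; inactive = no replicate well below -50%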;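 note: luciferase reports HSF-1 transcriptional activity via heat shock element; 0% = median of DMSO wells and -100% = zero luminescence signal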
HSF-1 act: increases HSF-1 driven luciferase reporter signal; NIH3T3-HGL HSF-1 luciferase reporter, MG132, 8 h; 100% = twice DMSO control signal; AID 504408; 1.7% of 300,000 active; activation, % at 9 µM;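 active = mean replicate activation of at least 50% with a set share of replicates each reaching 50%; inconclusive = only one of those two conditions met; inactive = mean below 50% and too few replicates reaching it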;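 note: 0% = median of the neutral control wells and 100% = twice that signal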
esBAF Ring1 qPCR: de-represses Ring1 in mouse ESCs, confirming esBAF inhibition; fold change at 33 µM; shares compounds with esBAF inh; 550 tested, under 10 active; mouse ESC E14, Ring1 mRNA RT-qPCR fold change;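 active = Ring1 gene expression raised more than 2-fold over untreated cells in both replicates at either tested dose; inconclusive = only one replicate above 2-fold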;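 note: Ring1 transcript normalised to actin housekeeping signal by TaqMan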
esBAF Fgf4 qPCR: represses Fgf4 in mouse ESCs, confirming esBAF inhibition; shares compounds with esBAF inh; Fgf4 expression fold change at 33 µM; 4% of 550 active; mouse ESC E14, Fgf4 mRNA qPCR fold change; active compounds read low;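 active = Fgf4 expression under 0.8 fold of control in both repeat measurements at one or both tested doses; inconclusive = under 0.8 fold in just a single repeat measurement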;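 note: Fgf4 transcript normalised to actin in duplex TaqMan qPCR; cells exposed to compound for 24 h before lysis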
esBAF Bmi1 qPCR: confirmation of esBAF inhibitors: Bmi1 de-repression in mouse ESCs; shares compounds with esBAF inh; mouse ESE14 ES cells, Bmi1 mRNA qPCR fold; active compounds read high; fold change at 33 µM; 550 tested, under 10 active;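 active = Bmi1 expression fold change above 6 at either tested concentration, seen in replicate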;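 note: higher fold means more Bmi1 de-repression and stronger esBAF inhibition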
A549 cytotox: kills or reduces viability of A549 cells | 550 tested, under 10 active | A549 cytotoxicity, plate reader | AID 743188 | cell viability change % (negative = cytotoxic), % at 25 µM, hits read low | shares compounds with esBAF inh; call rule not given here
HepG2 tox SP: HepG2 cell cytotoxicity at single point | shares compounds with esBAF inh | plate reader; active compounds read low | activity change, negative = inhibition, % at 25 µM | 4% of 550 active; in the data active = activity change below about -50%
HEK293 tox SP: cytotoxicity in HEK293 cells. shares compounds with esBAF inh. plate reader. activity change, negative = inhibition, % at 25 µM, hits read low. 3% of 550 active. AID 743190; in the data active = activity change below about -38%, passing the limit was not always enough
Numbers without * were called inactive; ? = inconclusive; nt = not tested or not shown. The list is not random: actives were taken first. Their share in the collection is about 3.8%.

SMILES	esBAF inh	Wnt act	MITF TRPM1 HTS	HSF1 inh	HSF-1 act	esBAF Ring1 qPCR	esBAF Fgf4 qPCR	esBAF Bmi1 qPCR	A549 cytotox	HepG2 tox SP	HEK293 tox SP
O=C(Nc1ccc(F)cc1F)NC1CCCCCCC1	63.1*	14.5	65.2	nt	nt	1.03	0.828	1.76	-7.2	-50.9*	-16.0
CN(C)S(=O)(=O)c1ccc(C(=O)Nc2ccc3c(c2)CCC3)cc1	74.7*	21.9	46.8	8.1	9.0	1.03	0.937	1.71	-1.9	-43.1	-13.7
CC(C)c1ccc(NC(=O)c2ccc3snnc3c2)cc1	71.7*	19.1	76.2	22.3	21.6	1.15	0.938	1.79	-2.6	10.8	-5.2
c1ccc(Nc2cccc(Nc3ccccc3)n2)cc1	59.1*	nt	49.8	3.9	23.9	0.972	?	1.65	-4.9	-27.0	-9.0
ClCCn1cnc2c(SCc3ccccc3)ncnc21	58.8*	11.3	138.1*	nt	nt	1.05	?	2.18	-38.9	-16.2	-52.8*
O=C(N/N=C/c1ccc(Br)s1)c1cccs1	nt	26.8	nt	5.2	26.0	nt	nt	nt	nt	nt	nt
C[C@H](NC(=O)C[C@@H]1C[C@H]2c3cc(NS(C)(=O)=O)ccc3O[C@H]2[C@H](CO)O1)c1ccccc1	-3.3	nt	nt	nt	nt	nt	nt	nt	nt	nt	nt
FC(F)(F)Oc1ccccc1-c1nnc(-c2cccc(C(F)(F)F)c2)o1	3.4	0.3	6.9	nt	nt	nt	nt	nt	nt	nt	nt
CC(C)(C)C(=O)N1CCN(c2nc3ccc(Br)cc3s2)CC1	92.6*	2.5	44.9	12.1	22.6	1.06	0.996	1.7	-3.2	9.9	-26.7
Cc1cc(C)cc(N(CC(=O)Nc2ccc(-c3nc4ccc(C)cc4s3)cc2)S(C)(=O)=O)c1	46.9*	38.5*	57.9	-4.9	19.2	1.02	0.918	1.45	-7.6	-44.8	-8.6
CO[C@H]1CN(C)C(=O)c2cc(NS(=O)(=O)CC(F)(F)F)ccc2OC[C@@H](C)N(CCC(F)(F)F)C[C@H]1C	-2.8	nt	nt	nt	nt	nt	nt	nt	nt	nt	nt
COc1ccc2c(CN3CCN(c4ccccc4OC)CC3)cc(=O)oc2c1	4.9	-4.0	nt	nt	nt	nt	nt	nt	nt	nt	nt
Cc1ccccc1OCC(=O)Nc1ccc(N2CCN(S(C)(=O)=O)CC2)cc1	nt	-4.6	1.3	4.9	39.0	nt	nt	nt	nt	nt	nt
Clc1ccc(C=NN2CCCCCC2)cc1	81.8*	?	68.7	nt	nt	1.26	1.1	1.71	-9.1	-13.8	-5.2
COc1cc2c(cc1NCc1ccc3c(c1)OCO3)oc1ccccc12	23.4	1.0	38.2	-4.8	24.2	nt	nt	nt	nt	nt	nt
COc1ccc(/C(N)=N/OC(=O)c2ccco2)cc1	-35.3	-2.3	-18.0	-22.0	-9.7	nt	nt	nt	nt	nt	nt
CNC[C@@H]1Oc2c(NC(=O)C3CC3)cccc2C(=O)N([C@@H](C)CO)C[C@H]1C	-0.2	nt	nt	nt	nt	nt	nt	nt	nt	nt	nt
COc1ccccc1NC1=C(NC(C)=O)C(=O)c2ccccc2C1=O	nt	-0.4	-54.9	7.0	9.6	nt	nt	nt	nt	nt	nt
CN(C)CCCNC(=O)[C@H]1[C@H](CO)[C@H]2Cn3c(ccc(-c4ccncc4)c3=O)[C@@H]1N2C(=O)C1CC1	2.9	nt	nt	nt	nt	nt	nt	nt	nt	nt	nt
O=C(Nc1ccccc1)c1cc(C2CCCN(C(=O)c3ccccc3)C2)on1 (configuration not stated)	57.4*	1.0	nt	nt	nt	1.13	0.967	1.05	-20.0	-15.8	-26.6
CC(C)(O)c1cc2ccc(C#Cc3ccsc3)cc2c(=O)o1	71.0*	28.7	76.1	nt	nt	1.29	0.842	2.31	-3.4	-19.1	-11.4
CC(=O)N(C)C[C@@H]1Oc2ncc(C#Cc3cccc(F)c3)cc2C(=O)N([C@@H](C)CO)C[C@H]1C	-1.6	nt	nt	nt	nt	nt	nt	nt	nt	nt	nt
CC(C)Cc1ccc(-c2ccc3nccn3c2)cc1	66.5*	14.8	nt	nt	nt	1.17	?	2.04	-4.7	-17.0	0.4
CC(=Nc1ccccc1O)c1sc2ccccc2c1O	82.7*	85.5*	49.3	10.6	23.1	0.813	1.14	2.24	-9.9	-9.0	1.0
Cc1ccc(C)c(N2CCN(C(=O)CCc3nc(-c4ccccc4C(F)(F)F)no3)CC2)c1	72.7*	34.1*	72.3	nt	nt	1.31	0.963	1.6	-4.7	-20.6	-10.0
SMILES	esBAF inh	Wnt act	MITF TRPM1 HTS	HSF1 inh	HSF-1 act	esBAF Ring1 qPCR	esBAF Fgf4 qPCR	esBAF Bmi1 qPCR	A549 cytotox	HepG2 tox SP	HEK293 tox SP
c1ccc(-c2cnnc(N3CCCCC3)n2)cc1	55.0*	20.4	85.8*	-17.6	-22.8	1.23	0.937	1.63	-6.3	-19.2	-2.9
NNC(=O)c1nc2ccccc2s1	67.8*	-1.4	nt	nt	nt	1.17	0.833	1.67	-4.9	-47.9	-9.6
C[C@@H]1CN([C@H](C)CO)C(=O)CCCn2cc(nn2)CO[C@@H]1CN(C)Cc1ccc(C(=O)Nc2ccccc2N)cc1	-3.3	nt	nt	nt	nt	nt	nt	nt	nt	nt	nt
Nc1cc(OCc2ccccc2)ccc1OCc1ccccc1	82.7*	-2.6	62.2	nt	nt	1.09	?	1.61	-15.1	-17.2	-9.6
C[C@H](CO)N1C[C@H](C)[C@@H](CN(C)C(=O)c2ccccn2)Oc2ncc(C3=CCCCC3)cc2C1=O	-0.8	nt	nt	nt	nt	nt	nt	nt	nt	nt	nt
COc1ccc(-c2noc(CCCC(=O)N3CCN(c4cc(C)ccc4C)CC3)n2)cc1	62.3*	1.3	65.6	nt	nt	1.23	1.02	1.6	-2.8	2.0	-13.1
Cc1noc(C)c1NC(=O)N(C)C[C@H]1OCCCC[C@@H](C)Oc2ccc(NC(=O)Cc3ccccc3)cc2C(=O)N([C@H](C)CO)C[C@H]1C	-3.2	nt	nt	nt	nt	nt	nt	nt	nt	nt	nt
CCC(=O)Nc1ccc2c(c1)C(=O)N(C)[C@H]1CC[C@@H](CC(=O)NCc3ccccc3Cl)O[C@H]1CO2	6.0	nt	nt	nt	nt	nt	nt	nt	nt	nt	nt
CC1CCc2c(sc(NC(=O)c3cccn3C)c2C(N)=O)C1 (configuration not stated)	70.9*	8.0	37.0	nt	nt	1.07	1.02	1.52	-11.4	-17.4	-19.5
Cc1cc(-c2ccccc2)n2ncc(-c3ccccc3)c2n1	nt	3.5	-16.2	-41.6	-54.8	nt	nt	nt	nt	nt	nt
Cc1noc(C)c1NC(=O)Nc1ccc2c(c1)C(=O)N([C@H](C)CO)C[C@H](C)[C@H](CN(C)C(=O)Nc1ccccc1)OCCCC[C@H](C)O2	-4.0	nt	nt	nt	nt	nt	nt	nt	nt	nt	nt
C=CCN(C(=O)CC(NC(C)=O)c1ccccc1)c1nc(-c2ccc(S(C)(=O)=O)cc2)cs1 (configuration not stated)	77.8*	5.3	48.3	8.9	26.5	0.939	1.23	1.12	-12.3	-11.2	-17.7
C[C@@H]1CN([C@H](C)CO)C(=O)Cc2cc(NS(=O)(=O)c3ccccc3)ccc2O[C@@H]1CN(C)Cc1ccc(C(=O)Nc2ccccc2N)cc1	-4.9	nt	nt	nt	nt	nt	nt	nt	nt	nt	nt

Assay outcomes as filed in PubChem.
